# IP6K1 inh: Primary qHTS assay for small molecule inhibitors of Inositol hexaphosphate kinase 1 (IP6K1); activity change, % (series mostly up to about 58 µM); Inositol hexakisphosphate kinase 1 (Homo sapiens), Q92551; IP6K1 kinase, ADP-Glo luminescence, 2 h; active compounds read low; 0.81% of 140,000 active; in the data active = activity change below about -25%; note: % is set by controls: 0 for no effect and ±100 for the full control effect
#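 ADP-Glo luminescence measures ADP made by human IP6K1 during a 2 h RT reaction with ATP/IP6 (mix at 1.3 mM/130 uM); top library doses 57.5 and 19.1 uM final.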
# SNCA expr inh: Primary qHTS assay for inhibitors of alpha-synuclein gene (SNCA) expression; HEK-293 SNCA-luciferase knock-in, luminescence, 24 h; Potency, µM (top dose mostly 57.2 µM), inactives show at the highest dose activity change, negative = inhibition, most hits filed as inhibitors; 0.17% of 140,000 active; AID 1671194, 2021;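 note: potency is the fitted concentration of half-maximal effect; plate controls were DMSO cells for no effect and cell-free wells for full effect; nearly all actives have a fitted effect of over 45% in size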
# HEK293 viab: GF-AFC viability counterscreen for inhibitors of alpha-synuclein gene (SNCA) expression | HEK-293-SNCA-luc viability, GF-AFC fluorescence, 24 h | Potency, µM (highest dose often 57.1 µM), for inactives: top-dose activity change, negative = cytotoxicity, actives largely listed as cytotoxic | 0.12% of 150,000 active;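 note: potency is the fitted concentration of half-maximal effect; 0% = DMSO-treated cells and -100% = medium-only wells without cells; nearly all actives have a fitted effect of over 30% in size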
#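 HEK-293-SNCA-luc cells (1500/well) plated 24 h, then exposed 24 h to a dilution series; GF-AFC added 30 min at 37C, fluorescence 405/540 nm; normalised to medium-only and DMSO wells, Hill fit.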
# KDM5B inhibitor: Primary screen for KDM5B Histone Demethylases FDH-coupled qHTS; Lysine-specific demethylase 5B (Homo sapiens), Q9UGL1; KDM5B demethylase, FDH-coupled NADH fluorescence (FDH is formaldehyde dehydrogenase); Potency, µM (doses to about 57.7 µM), usual class: inhibitors; 2.6% of 220,000 active; AID 1347165, 2019; note: potency is the fitted concentration of half-maximal effect; 0% is about no effect; nearly all actives have a fitted effect of over 70% in size
#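 Compound dilutions met 200 nM (final) KDM5BΔAP for 10 min at room temperature before substrate addition. The substrate mix held 12.5 µM H3K4me3 with cofactors 25 µM α-ketoglutarate and 50 µM Fe²⁺. NADH signal gain over 30 min defined activity.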
# * marks the source's active call; other numbers are inactive results; i = inactive; u = inconclusive; x = no result shown; [ ] = remark or other dose. In the library only some 2.8% were active in any assay of this set; here they are far more common. Unless noted, calls come from the whole dose curve; as a rule, active = well fitted curve in the direction sought with a large enough effect; inconclusive = small, poorly fitted or top-dose-only effect, or another doubt; inactive = no such curve, though single readings can be large; an effect the other way counts as inactive or inconclusive.
SMILES,IP6K1 inh,SNCA expr inh,HEK293 viab,KDM5B inhibitor
Cc1ccc(C)c(Cn2c(N3CCN(CC(C)C)CC3)nc3c2c(=O)[nH]c(=O)n3C)c1,x,x,x,i
COc1ccccc1CN1CCNc2cnc(OCc3cccnc3)cc2C1,-24.0,-4.8%[87.6 µM],-5.4%[87.6 µM],u
Cc1ccc(CNC(=O)c2c(C)sc3ccn(CC(C)C)c(=O)c23)o1,-1.3,-23.2%,5.6%,25.1µM*
COc1ccc(-c2ccc3c(c2)C(=O)N2CCN(C(=O)COc4ccccc4)C[C@@H]2C(=O)N3)cc1,-3.3,-4.5%,1.1%,28.2µM*
Cc1ccc(CN2CCCC3(COc4ccccc4C(=O)N3)C2)cc1 (centres undefined),7.2,2.4%[87.6 µM],7.1%[87.6 µM],35.5µM*
COc1ccc(-c2nc(-c3nnn4c3COC(c3ccc(Cl)cc3)C4)no2)cc1OC (centres undefined),-2.9,0.2%,5.3%,28.2µM*
CNC(=O)c1cc(-c2ccccc2OC)cc2c1OCCN2Cc1cccnc1,-18.9,1.4%[87.6 µM],-17.4%[87.6 µM],28.2µM*
CCOc1ccccc1C(=O)NC1CCN(c2cc(-c3ccc(OC)cc3)[nH]n2)C1 (centres undefined),6.9,12.4%,-19.7%,12.6µM*
COC(=O)CNc1ccccc1,x,x,x,i
O=C(NCC1CCN(c2cc(-c3ccccc3)[nH]n2)CC1)c1ccc[nH]c1=O,8.4,3.2%,-6.0%,31.6µM*
COc1ccccc1Nc1ccnc(N2CCC(N[S+](=O)([O-])c3ccccc3)CC2)n1,11.3,-21.8%,-20.8%,x
O=C1Nc2ccc(-c3ccccc3)cc2C(=O)N2CCN(C(=O)c3cccc(F)c3)C[C@H]12,-6.1,2.9%[87.6 µM],-1.0%[87.6 µM],28.2µM*
COc1cc2c(cc1-c1ccc(OC(F)(F)F)cc1)OCC(C)(C)CC2CO (centres undefined),9.7,-15.5%[25.6 µM],-13.3%[23.9 µM],x
O=c1cnc2cnc(N3CCOCC3)nc2n1Cc1ccc(F)cc1,x,-13.2%,-21.4%,x
CC(=O)Nc1ccc(S(=O)(=O)N2C[C@@H]3C[C@H](C2)c2ccc(-c4ccccc4C)c(=O)n2C3)cc1,12.3,-25.1%,-2.5%,25.1µM*
O=C1Nc2ccc(-c3cccc(C(F)(F)F)c3)cc2C(=O)N2CCN(C(=O)NC3CCCCC3)C[C@H]12,-17.0,u,-28.0%,u
Cc1ccc(CNC(=O)N2CCCC(C(F)(F)F)C2)cc1 (centres undefined),x,x,x,i
Cc1cccn2c(=O)c(C(=O)NCCc3ccc(Cl)cc3)cnc12,7.6,67.2%,-7.6%,u
Cc1ccccc1C(=O)N1CCC(N2CCCCCC2=O)CC1,8.6,5.8%[87.6 µM],14.0%[87.6 µM],20µM*
Cc1noc(C)c1-c1cc2cc(CN(C)C)oc2c(NCCOc2ccccc2)n1,-18.0,0.0%[87.6 µM],u,u
COc1ccc(C(=O)NC2CCCN(c3ccnc4ccnn34)C2)cc1 (centres undefined),5.6,-8.2%,u,x
Cc1nc(C#N)c(N2CCN(C(=O)CN(C)C(C)C(C)C)CC2)o1 (centres undefined),x,x,x,i
COc1ccc(-c2ccc3nnc(CNC(=O)COc4ccccc4)n3n2)cc1,6.8,43.8%,-6.3%,28.2µM*
COc1cccc(-c2nc(N3CCOCC3)cc3c2CN(CC2CC2)C3=O)c1OC,0.4,-11.5%[87.6 µM],-0.8%[87.6 µM],35.5µM*
Cn1nnnc1C1CCCN(C(=O)c2ccc3cc[nH]c3c2)C1 (centres undefined),-6.5,-0.8%,-0.2%,20µM*
SMILES,IP6K1 inh,SNCA expr inh,HEK293 viab,KDM5B inhibitor
O=C1NC2(CCN([S+](=O)([O-])c3cccc(C(F)(F)F)c3)C2)COc2ccccc21 (centres undefined),16.0,-17.5%,7.1%,i
CCOCC(=O)N1CCC(Nc2cccn3ncnc23)CC1,6.8,-1.6%,5.2%,15.8µM*
O=C(Cn1nc(-c2ccc(F)cc2)ccc1=O)NC1CCCc2c1[nH]c1ccccc21 (centres undefined),-16.9,-21.1%,5.9%,14.1µM*
COc1ccc(-c2ccc(C(=O)NC3CC3)c(Cl)c2)nn1,-14.9,x,x,x
Cc1ccc(-c2nc3cnccn3c2NCCC(=O)NCc2ccco2)cc1,1.0,u,u,28.2µM*
CC(Cn1cncn1)NC(=O)c1ccc(S(=O)(=O)NCCO)cc1 (centres undefined),8.7,6.8%,-7.9%,i
CN1CCN(c2cc(=O)c3ccnc(-c4ccc([S+](C)(=O)[O-])cc4)c3o2)CC1,-8.9,0.3%[87.6 µM],4.1%[87.6 µM],31.6µM*
Cc1cc(CNC(=O)c2cc(-c3ccnn3C)cc3c2OCCN3C)no1,-1.6,-3.3%[87.6 µM],2.0%[87.6 µM],u
C[S+](=O)([O-])c1cccc(-c2cnc3[nH]cc(CC(N)=O)c3c2)c1,-22.3,1.4%[87.6 µM],-4.7%[87.6 µM],i
Cc1nccn1-c1ccc(NC(=O)C2CCCN(c3ncccc3C#N)C2)cc1 (centres undefined),-7.9,1.4%,-29.9%,28.2µM*
CN(C)c1ccc(C(=O)N2CCN(c3nnc4ccccn34)CC2)cc1,-8.3,-11.4%,1.3%,17.8µM*
Cc1cccc(-c2noc([C@@H]3C[C@@H](O)CN3Cc3cccc(C#N)c3)n2)c1,9.5,99.1%[87.6 µM],-12.3%[87.6 µM],i
COc1ccc(-c2ccc3nnc(CNC(=O)CNC(=O)c4ccccc4)n3n2)cc1,-7.3,-4.2%,-3.3%,28.2µM*
CC(C)NC(=O)c1nc(-c2ccccc2)c2ccccn12,1.1,0.0%[87.6 µM],7.2%[87.6 µM],i
CCNc1cc(N2CCC(CCC(=O)O)CC2)ncn1,0.1,1.26µM*,10.6%,i
C[C@H](C(=O)N1CCOCC1)C1CC[C@@]2(C)Cc3sc(-c4ccccc4)nc3[C@@H](C)[C@@H]2[C@H]1O (some centres undefined),0.3,3.16µM*,-7.3%,u
CCOC(CNC(=O)CSCc1nc(-c2ccc(C)cc2)oc1C)OCC,x,x,x,i
CSCCNC(=O)c1nc2sccn2c1Br,3.8,96.6%[87.6 µM],-0.5%[87.6 µM],i
COc1ccc(C(=O)N2C[C@@H](CO)[C@@H]3Oc4ccc(Cl)cc4[C@@H]32)cc1,22.9,x,x,x
Cc1cc(-c2nc(C3CCOC3)no2)c2ccccc2n1 (centres undefined),-4.6,3.6%,0.0%,28.2µM*
CCN(CC)C(CNC(=O)Cc1ccccc1OC)c1ccsc1 (centres undefined),x,x,x,i
COC(=O)[C@@H]1Cc2nc[nH]c2CN1Cc1ccc(Cl)cc1,0.9,-13.6%[87.6 µM],-0.7%[87.6 µM],31.6µM*
O=c1c2nc(-c3ccsc3)ccc2ncn1Cc1ccccc1,4.0,57.7%[87.6 µM],-13.8%[87.6 µM],39.8µM*
Cc1cccc(C(=O)NCc2nnc3cc(-c4nc(C(C)C)no4)ccn23)c1,14.9,2.7%,5.5%,28.2µM*
C/C(=N/Nc1ccc(Cl)cc1)c1ccc(Br)s1,x,x,x,i
O/N=C/c1ccc(OC(F)F)cc1,x,x,x,i
COc1ccc(NC(=O)c2cc3c(N4CCSCC4)nc(C)cn3n2)c(OC)c1,1.6,6.5%,7.7%,u
O=[S+]([O-])(NC1CCN(c2nccc(Nc3ccccc3Cl)n2)CC1)c1cccs1,-1.7,-4.1%,8.0%,x

# From PubChem
